# Results from the supplement of paper PMC7366291.
# Structures can show the parent of a compound that is named as a salt. ± gives the standard deviation or the standard deviation of the averaged measurements.
# Key:
# Settings in all cases: 25 µM; exposure: 24-48 hpf
# [1] = system: Danio rerio Tg(wt1b:EGFP) embryo, pronephros; assay: glomerular separation, fold change vs DMSO control; higher = glomeruli further apart (abnormal)
# Outline: (§1)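 Each feature value is a fold change relative to the mean of same-day DMSO-treated embryos. Embryos of the Tg(wt1b:EGFP) zebrafish line, dechorionated, received 25 μM compound in 0.5% DMSO from 24 to 48 hpf at 28.5°C, in HEPES-buffered E3 with 0.003% PTU. Distances and angles were computed by a Fiji macro from 16 manually set reference points on maximum projections of dorsal pronephros images, and values beyond 2 SD of the feature mean were removed.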
# [2] = system: Danio rerio Tg(wt1b:EGFP) embryo, pronephros; assay: glomerular width (mean of left and right), fold change vs DMSO control; higher = wider glomerulus
# Outline: as §1
# [3] = system: Danio rerio Tg(wt1b:EGFP) embryo, pronephros; assay: fraction of imaged embryos annotated as normal kidney; higher = less nephrotoxic; extreme values may be limits of the assay
# Outline: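 Zebrafish embryos carrying Tg(wt1b:EGFP) were dechorionated and exposed to 25 μM compound (0.5% DMSO) between 24 and 48 hpf at 28.5°C. Their pronephroi were imaged by widefield fluorescence, and each embryo was classed by hand from maximum projections. The measure is the fraction of embryos per treatment falling in the normal-kidney category.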
# [4] = system: Danio rerio Tg(wt1b:EGFP) embryo, pronephros; assay: pronephric angle neck segment to proximal convoluted tubule (mean of left and right), fold change vs DMSO control; higher = larger pronephric angle
# Outline: as §1
SMILES,glomerular separation [1],glomerular width [2],fraction of imaged embryos annotated as normal kidney [3],pronephric angle neck segment [4]
C[N+]1(CCCCC[N+]2(C)CCCC2)CCCC1 [Pentolinium bitartrate],1.28 ± 0.5,1.0393 ± 0.0007,0.75,1.05 ± 0.052
Nc1nc(NC2CC2)c2ncn([C@H]3C=C[C@@H](CO)C3)c2n1 [Abacavir Sulfate],0.958 ± 0.35,1.05 ± 0.052,0.9,1.04 ± 0.034
Cc1cnc(C(=O)NCCc2ccc(S(=O)(=O)NC(=O)NC3CCCCC3)cc2)cn1 [Glipizide],0.984 ± 0.34,1.056 ± 0.0043,0.833,0.944 ± 0.021
CC(=O)c1ccc2c(c1)N(CCCN1CCC(CCO)CC1)c1ccccc1S2 [Piperacetazine],0.868 ± 0.28,0.976 ± 0.023,0.833,1.01 ± 0.081
CCCCNc1c(C(=O)OCC)c(C)nc2c1cnn2CC [Tracazolate hydrochloride],1.18 ± 0.63,0.929 ± 0.072,0.917,1.06 ± 0.015
O=C(c1ccccc1)c1ccc2n1CCC2C(=O)O (stereo not given) [Ketorolac tromethamine],1 ± 0.43,1.15 ± 0.013,0.667,1.04 ± 0.025
OCCN1CCN(CCCN2c3ccccc3Sc3ccc(C(F)(F)F)cc32)CC1 [Fluphenazine dihydrochloride],1.03 ± 0.53,1.07 ± 0.02,0.833,0.932 ± 0.013
Cc1c(N(C)C)c(=O)n(-c2ccccc2)n1C [Amidopyrine],0.645 ± 0.17,1 ± 0.0092,0.917,1.01 ± 0.033
CC(=O)O[C@]1(C(C)=O)CC[C@H]2[C@@H]3C=C(C)C4=CC(=O)CC[C@@H]4[C@H]3CC[C@@]21C [Nomegestrol acetate],1.02 ± 0.29,0.953 ± 0.054,0.909,1.131 ± 0.0084
OCCOCCN1CCN(C2=Nc3ccccc3Sc3ccccc32)CC1 [Quetiapine hemifumarate],0.872 ± 0.15,1.07 ± 0.066,0.917,0.98617 ± 0.00072
CCN1CCN(c2cc3c(cc2F)c(=O)c(C(=O)O)cn3C2CC2)CC1 [Enrofloxacin],0.888 ± 0.34,1.07 ± 0.12,0.917,1.01 ± 0.037
CC(C)(C)NCC(O)COc1cccc2c1CCC(=O)N2 (stereo not given) [Carteolol hydrochloride],1.21 ± 0.32,0.909 ± 0.034,0.917,1.01 ± 0.027
Nc1cc(C(Cl)=C(Cl)Cl)c(S(N)(=O)=O)cc1S(N)(=O)=O [Clorsulon],0.798 ± 0.23,0.948 ± 0.062,0.917,0.935 ± 0.044
CCCc1nn(C)c2c(=O)[nH]c(-c3cc(S(=O)(=O)N4CCN(C)CC4)ccc3OCC)nc12 [Sildenafil],1.12 ± 0.37,0.928 ± 0.045,1,0.9607 ± 0.0012
Cc1c(O)cccc1C(=O)N[C@@H](CSc1ccccc1)[C@H](O)CN1C[C@H]2CCCC[C@H]2C[C@H]1C(=O)NC(C)(C)C [Nelfinavir mesylate],0.563 ± 0.13,1.05 ± 0.017,1,0.954 ± 0.03
CN1C(=O)OC(C)(C)C1=O [Trimethadione],0.837 ± 0.27,0.996 ± 0.064,0.75,0.935 ± 0.026
CC(=O)OCC(=O)[C@@]1(OC(C)=O)[C@@H](C)C[C@H]2[C@@H]3C[C@H](F)C4=CC(=O)C=C[C@]4(C)[C@@]3(F)[C@@H](O)C[C@@]21C [Diflorasone Diacetate],1.52 ± 0.52,1.32 ± 0.052,0.727,0.973 ± 0.059
C[C@]12CC[C@@H]3c4ccc(O)cc4CC[C@H]3[C@@H]1CC[C@@H]2O [Estradiol-17 beta],3.16 ± 1.2,0.812 ± 0.069,0.167,1.29 ± 0.22
Cc1cccn2c(=O)c(-c3nnn[nH]3)cnc12 [Pemirolast potassium],1.25 ± 0.38,0.89 ± 0.062,1,0.99 ± 0.042
CC(C)CC(=O)N[C@H](C(=O)N[C@H](C(=O)N[C@@H](CC(C)C)[C@@H](O)CC(=O)N[C@@H](C)C(=O)N[C@@H](CC(C)C)[C@@H](O)CC(=O)O)C(C)C)C(C)C [Pepstatin A],0.947 ± 0.11,1.03 ± 0.012,0.818,1.01 ± 0.041
COC(=O)Nc1nc2ccc(SC(C)C)cc2[nH]1 [Methiazole],3.98 ± 1.2,0.49428 ± 0.00044,0,1.95 ± 0.046
C[C@H]1c2cccc(O)c2C(=O)C2=C(O)[C@]3(O)C(=O)C(C(N)=O)=C(O)[C@@H](N(C)C)[C@@H]3[C@@H](O)[C@@H]21 [Doxycycline hydrochloride],1.09 ± 0.26,1.02 ± 0.055,0.833,1.034 ± 0.01
N[C@@H](Cc1ccc(O)c(O)c1)C(=O)O [Levodopa],1.02 ± 0.31,1.06 ± 0.048,0.917,0.972 ± 0.018
CC1(C)OC(=O)NC1=O [Dimethadione],1.27 ± 0.36,0.89 ± 0.031,0.667,1.0483 ± 0.00042
Cc1ccccc1C(OCCN(C)C)c1ccccc1 (stereo not given) [Orphenadrine hydrochloride],0.79 ± 0.21,1.04 ± 0.013,0.833,1 ± 0.015
